Assay results: the supplement of paper PMC11150407
Counter-ions that a name gives are not always drawn. Among all 2,100 compounds or so, about 180 (8.6%) showed an effect of 50% or more. Shown is part of a subset that was picked to be rich in strong results.

What follows are compounds tested on MOLM1 and UCSD/AML1 (averaged) (assay: cell viability relative to DMSO control (POC); higher = less growth inhibition). Conditions: 1 µM; 72 h.
Procedure: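 Primary viability screen in the 3q26 EVI1-high AML cell lines MOLM1 and UCSD/AML1 (1.5e3 cells/well, 384-well), compounds at 1 uM for 72 h. ATP CellTiter-Glo read-out given as percent of viable cells over DMSO control (POC), averaged over duplicates. DMSO was the negative control and 5 uM etoposide the positive control. This mapping covers the MicroSource Spectrum and Selleck anticancer libraries (drug names).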
Work on `O[C@H]1[C@H](O)[C@@H](O)C2OC[C@H]1O2` yielded a cell viability of 110%. For `COc1ccc(-c2ccc3c(N4CCOCC4)nc(N4C[C@@H](C)O[C@@H](C)C4)nc3n2)cc1CO`, the cell viability was 30.1%. With `COc1ccc(-c2ccc3c(N4CCOC[C@@H]4C)nc(N4CCOC[C@@H]4C)nc3n2)cc1CO` the cell viability was 23.6%. `O=C(O)C(S)C(S)C(=O)O` (configuration not stated) was tested, and the cell viability was 115%. `O=C1c2ccccc2C(=O)c2c1ccc(O)c2O` was tested, and the cell viability was 95.7%. For `COc1ccc2c(=O)c(-c3cc4c(cc3OC)OCO4)coc2c1`, the cell viability was 99.7%. With `COc1ccc(-c2c(O)c3c(OC)c4c(cc3oc2=O)OC(C)(C)C=C4)cc1` the cell viability was 93.5%. For `CC[C@H](/C=C/[C@@H](C)[C@H]1CC[C@H]2[C@@H]3CC=C4C[C@@H](O)CC[C@]4(C)[C@H]3CC[C@]12C)C(C)C`, the cell viability was 107%. `CC(C)=CCCC1(C)C=Cc2c(O)c3c(c(CC=C(C)C)c2O1)OC12C(=CCCC1C(C)(C)O[C@@]2(C/C=C(\C)C(=O)O)C(=O)O)C3=O` (some centres not stated) showed a cell viability of 103%. `CC(C)C1=CC2=CC[C@@H]3[C@](C)(CCC[C@@]3(C)C(=O)O)[C@H]2CC1` gave a cell viability of 103%. `CC(=O)O[C@H]1C[C@@H](OC(C)=O)C(C)(C)[C@@H]2C[C@@H](OC(C)=O)[C@]3(C)[C@H](CC[C@@]4(C)[C@H](c5ccoc5)OC(=O)[C@H]5O[C@@]534)[C@@]12C` was tested, and the cell viability was 83.3%. In the case of `COc1ccc(-c2cc(=O)c3c(O)c(OC)c(O[C@@H]4O[C@H](CO[C@@H]5O[C@@H](C)[C@H](O)[C@@H](O)[C@H]5O)[C@@H](O)[C@H](O)[C@H]4O)cc3o2)cc1`, the cell viability is reported as 101%. With `CC(C)C[C@H](NC(=O)[C@@H](O)[C@H](N)Cc1ccccc1)C(=O)O` [Ubenimex (Bestatin)] the cell viability was 66.5%. With `CSCCC(N)C(=O)NC(CC(C)C)C(=O)NC(Cc1ccccc1)C(=O)O` (configuration not stated) the cell viability was 97.7%. `CC(C)C[C@H](NC(=O)[C@H](Cc1ccccc1)NC(=O)c1cnccn1)B(O)O` [Bortezomib (Velcade)] was tested, and the cell viability was 0.861%. With `COc1ccc(-c2cc(=O)c3c(OC)c(OC)c(OC)c(OC)c3o2)cc1OC` the cell viability was 75.6%. Compound `C[C@H]1COC2(CCN(c3nc(=O)c4cc(C(F)(F)F)cc([N+](=O)[O-])c4s3)CC2)O1` (racemic) [BTZ043 racemate] has a cell viability of 83.5%. With `O=c1[nH]cnc2c1ncn2[C@@H]1O[C@H](CO)[C@@H](O)[C@H]1O` the cell viability was 109%. Work on `N=c1ccn2c(n1)O[C@H]1[C@H](O)[C@@H](CO)O[C@H]12` yielded a cell viability of 5.77%. `NC(=O)c1ncn([C@@H]2O[C@H](CO)[C@@H](O)[C@H]2O)n1` gave a cell viability of 94.7%. Compound `Nc1ccn([C@@H]2O[C@H](CO)[C@@H](O)C2(F)F)c(=O)n1` [Gemcitabine (Gemzar)] has a cell viability of 8.79%. In the case of `Nc1ccn([C@@H]2O[C@H](CO)[C@@H](O)[C@@H]2O)c(=O)n1` [Cytarabine], the cell viability is reported as 7.02%. With `C[N+](C)(C)CCOP(=O)(O)OP(=O)([O-])OC[C@H]1O[C@@H](n2ccc(N)nc2=O)[C@H](O)[C@@H]1O` the cell viability was 85.3%. `Nc1ccn([C@@H]2O[C@H](CO)[C@@H](O)[C@@H]2O)c(=O)n1` showed a cell viability of 8.69%. For `NC(=O)c1ncn([C@@H]2O[C@H](CO)[C@@H](O)[C@H]2O)c1N`, the cell viability was 119%. `Nc1ccn([C@@H]2O[C@H](CO)[C@@H](O)C2(F)F)c(=O)n1` [Gemcitabine HCl (Gemzar)] was tested, and the cell viability was 10.8%. With `COC(=O)[C@H](OC(C)=O)[C@H]1C(C)(C)[C@H](OC(C)=O)[C@@H]2CC3=C4CC(=O)O[C@@H](c5ccoc5)[C@]4(C)CC[C@@H]3[C@@]1(C)C2=O` the cell viability was 94.8%. `COc1cc2c(cc1OC)C(=O)OC2` showed a cell viability of 103%. Work on `COc1ccc2c(c1)OC[C@@H](Cc1ccc(OC)c(OC)c1)[C@H]2O` yielded a cell viability of 96.9%. Work on `CC(=O)O[C@@H]1CC2C(C)(C)C(=O)C3OC3[C@]2(C)C2CC[C@@]3(C)[C@H](c4ccoc4)OC(=O)C4OC43[C@@]21C` (some centres not stated) yielded a cell viability of 95.3%. Work on `CC(C)c1c(O)ccc2c1CCC1[C@@](C)(C=O)CCC[C@]21C` (some centres not stated) yielded a cell viability of 96.4%. `C[C@@H]1CC[C@@]2(OC1)O[C@H]1C[C@H]3[C@@H]4CC[C@@H]5C[C@@H](O)CC[C@]5(C)[C@H]4CC[C@]3(C)[C@H]1[C@@H]2C` was tested, and the cell viability was 97.4%. In the case of `O=C(CC(=O)c1ccccc1)c1ccccc1`, the cell viability is reported as 80.9%. Work on `CN(NC(=O)CC(=O)NN(C)C(=S)c1ccccc1)C(=S)c1ccccc1` [Elesclomol] yielded a cell viability of 1.23%. Work on `O=C(OOC(=O)c1ccccc1)c1ccccc1` yielded a cell viability of 101%. In the case of `CCCCCCCCCCCCCCCCCCOCC(O)CO` (configuration not stated), the cell viability is reported as 85%. With `COc1ccc(-c2coc3cc(O)ccc3c2=O)cc1` the cell viability was 108%. With `CC12CCCC(O)(C1)C1CC(C)(C)C1CC2` (stereo not drawn) [beta-CARYOPHYLLENE ALCOHOL] the cell viability was 111%. `CC(=O)OC1CCC23CC1(C)CCC2C(C)(C)CC3OC(C)=O` (configuration not stated) was tested, and the cell viability was 96.1%. `CCOc1cc2ncc(C#N)c(Nc3ccc(F)c(Cl)c3)c2cc1NC(=O)/C=C/CN(C)C` [Pelitinib (EKB-569)] showed a cell viability of 14.4%. `CCOc1cc2ncc(C#N)c(Nc3ccc(OCc4ccccn4)c(Cl)c3)c2cc1NC(=O)/C=C/CN(C)C` [Neratinib (HKI-272)] was tested, and the cell viability was 14.7%. Compound `CN(C)C/C=C/C(=O)Nc1cc2c(Nc3ccc(F)c(Cl)c3)ncnc2cc1O[C@H]1CCOC1` [Afatinib (BIBW2992)] has a cell viability of 52.9%. In the case of `COc1cc2ncnc(Nc3ccc(F)c(Cl)c3)c2cc1NC(=O)/C=C/CN1CCCCC1`, the cell viability is reported as 50.9%. With `COc1ccc2cc([C@H](C)CO)ccc2c1` the cell viability was 103%. `COC(=O)C[C@H]1C(C)(C)[C@@H](O)[C@@H]2CC3=C4C=C(OC)O[C@@H](c5ccoc5)[C@]4(C)CCC3[C@@]1(C)C2=O` (stereo partly drawn) [3-DEOXO-3beta-HYDROXYMEXICANOLIDE 16-ENOL ETHER] showed a cell viability of 100%. `CCOC(=O)C(Cc1ccc(O)cc1)NC(C)=O` (configuration not stated) showed a cell viability of 105%. `C/C(=C\C(=O)Nc1ccccc1C(=O)O)c1ccc2ccccc2c1` was tested, and the cell viability was 104%. Compound `COc1cc(C/C=C/c2ccccc2)c(OC)cc1O` has a cell viability of 93.6%. For `COc1cc(O)c(C)c(O)c1`, the cell viability was 106%. `COc1ccc(C(=O)CC(=O)O)c2c1C=CC(C)(C)O2` was tested, and the cell viability was 99.5%. Work on `CC(C)=CCC/C(C)=C/CC/C(C)=C/CC/C(C)=C/CC/C(C)=C/CC/C(C)=C/CC/C(C)=C/CC/C(C)=C/CC/C(C)=C/CO` yielded a cell viability of 83.6%. In the case of `O=c1c(-c2ccc(O)cc2)coc2c([C@@H]3O[C@H](CO)[C@@H](O)[C@H](O)[C@H]3O)c(O)ccc12`, the cell viability is reported as 120%.
